# The whole screen tested about 3,300 compounds, of which fewer than 10 were called active.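 Rule for the calls: active = growth inhibition above 90% in viable cell count at a single dose; inactive = growth inhibition below 90%.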 The list is a sample of the results.
# Assay: HT29 colon tumor cell growth inhibition, primary screen, imaging, high content imaging, 24 h, CellTiter-Glo (AID 770);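 for condensed nuclei: share of cells whose nuclear area falls below control median minus 1.5 SD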
# Conditions: HT29 cell number by imaging, at 10 µM, stronger effect = higher value; for condensed nuclei: measured here: percent cells with condensed nuclei
# [1] = measured here: ATP CellTiter-Glo viability
SMILES,growth inhibition,growth inhibition [1] [%],condensed nuclei [%]
c1ccc2c(c1)[nH]c1cnccc12,36.4% (inactive),17.6,3.43
Cc1c2ccncc2c(C)c2c1[nH]c1ccccc12,95.1% (active),46.4,18.1
Cc1c(N=Cc2c(O)n(CCc3ccccc3)c(=O)[nH]c2=O)c(=O)n(-c2ccccc2)n1C,23.4% (inactive),16.4,7.53
Cn1c(O)c(C=NC2CCN(Cc3ccccc3)CC2)c(=O)n(C)c1=O,26.8% (inactive),3.87,6.67
CCCCCCn1c(O)c(C=NC2CCN(Cc3ccccc3)CC2)c(=O)[nH]c1=O,3.03% (inactive),23.3,1.13
C=CCOC(=O)C1=C(C)OC(N)=C(C#N)[C@@]12C(=O)N(CC(N)=O)c1ccccc12,19% (inactive),-1.1,5.52
CCCCCCn1c(O)c(C=Nc2c(C)n(C)n(-c3ccccc3)c2=O)c(=O)[nH]c1=O,-5.94% (inactive),-9.79,3.03
C/C(Cl)=C/CC1(CN2CCCC2=O)C(=O)NC(=O)NC1=O,-10.6% (inactive),-8.34,2.87
CN1CC[C@@]23CCCC[C@@H]2[C@@H]1Cc1ccc(O)cc13,-3.31% (inactive),-18.2,4.84
CCOc1ccccc1-n1c(O)c(C=Nc2c(C)n(C)n(-c3ccccc3)c2=O)c(=O)[nH]c1=O,100% (active),-85.3,5.62

# Reference: PubChem BioAssay AID770 (SRMLSC, 2007)
